sPLA2-III inh – Blocks human group III sPLA2 activity; inhibition, % at 12.2 µM; QFRET BODIPY PC-A2 liposome hydrolysis, fluorescence; 0.56% of 370,000 active; Q9NZ20; AID 743126;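 active = inhibition above mean plus 3 SD of compounds lying within the high and low control bounds, cut at about 19% in these data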;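 also: 0% = median of test compound wells and 100% = no enzyme DMSO wells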
Target sequence (Q9NZ20 whole entry, looked up): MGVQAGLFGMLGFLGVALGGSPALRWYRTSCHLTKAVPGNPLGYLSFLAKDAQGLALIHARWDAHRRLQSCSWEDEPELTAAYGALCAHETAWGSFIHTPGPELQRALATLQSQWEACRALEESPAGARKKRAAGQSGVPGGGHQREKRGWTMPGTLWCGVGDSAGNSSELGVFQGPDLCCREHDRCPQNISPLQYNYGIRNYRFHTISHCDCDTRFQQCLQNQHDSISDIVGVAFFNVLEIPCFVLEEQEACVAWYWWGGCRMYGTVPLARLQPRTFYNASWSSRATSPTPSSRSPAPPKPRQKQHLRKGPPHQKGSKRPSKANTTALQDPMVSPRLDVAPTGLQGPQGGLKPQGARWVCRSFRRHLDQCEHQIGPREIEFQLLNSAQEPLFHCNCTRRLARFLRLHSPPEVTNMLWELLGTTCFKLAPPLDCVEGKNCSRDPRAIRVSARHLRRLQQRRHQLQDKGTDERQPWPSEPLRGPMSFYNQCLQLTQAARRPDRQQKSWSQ
rCAG RNA binder – r(CAG) repeat RNA binding | 1.3% of 370,000 active | inhibition, % at 3 µM | TO-PRO-1 dye displacement fluorescence;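 active = inhibition above the plate cutoff, the mean of all test compounds on that plate plus 3 SD, cut at about 35% in these data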;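 also: 0% = DMSO alone and 100% = 100 µM mitoxantrone as full dye displacement; higher means more dye released from RNA so lower well fluorescence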
MsrA act – activates bovine MsrA enzyme | purified bovine MsrA, absorbance read-out | activation, % at 10.6 µM | 0.3% of 360,000 active | AID 602163; in the data active = activation above about 7.5%;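 also: 0% = vehicle and 100% = reference activator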
MsrA inh – inhibitors of bovine MsrA | AID 651718 | inhibition, % at 15.5 µM | 0.75% of 360,000 active | purified bovine MsrA, absorbance read-out; in the data active = inhibition above about 4.5%;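 also: 0% = vehicle wells with enzyme and 100% = reference inhibitor wells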
PG9 Ab binder – PG9 antibody binding by small molecule. 0.43% of 360,000 active. inhibition, % at 6.7 µM. AID 624416. TR-FRET gp120-PG9 antibody binding; in the data active = inhibition above about 8.5%
MsrA activ conf – confirmation of bovine methionine sulfoxide reductase A activators | shares compounds with MsrA act | purified bovine MsrA, absorbance read-out | activation, % at 10.6 µM | 12% of 1,000 active | AID 602270; in the data active = activation above about 4%;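 also: enzyme coupled to thioredoxin and thioredoxin reductase with NADPH; 0% = vehicle wells and 100% = reference activator wells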
Active calls of the source: *. Sampled rows, rich in hits. Any-hit rate of the full collection: about 3.2%.

COc1ccc(F)cc1-c1cc(NC=O)c2ncc(-c3cccc(C(F)(F)F)c3)n2c1 was read as sPLA2-III inh 6, rCAG RNA binder 2, MsrA act -12, MsrA inh 1 and PG9 Ab binder 0.
`Cc1ccc(NC(=O)C(C)OC(=O)c2ccc(NC(=O)CC#N)cc2)cc1S(=O)(=O)N1CCOCC1` (centres undefined) gave sPLA2-III inh -52, rCAG RNA binder 28, MsrA act 9.5*, MsrA inh -1, PG9 Ab binder -1 and MsrA activ conf -2.
`Cc1c(C#N)c(N)nc(Cl)c1C#N` gave sPLA2-III inh -1, rCAG RNA binder -1, MsrA act -10, MsrA inh 0 and PG9 Ab binder -1.
For O=S(=O)(CC1NCc2ccccc21)NCCc1ccccc1 (centres undefined) the results were sPLA2-III inh 7 and rCAG RNA binder 6.
COc1cc(NC(=O)CSCc2ccccc2)c(C(=O)O)cc1OC was read as sPLA2-III inh 2, rCAG RNA binder -2, MsrA act 10.0*, MsrA inh 0, PG9 Ab binder 0 and MsrA activ conf -1.
Screening COC(=O)Cn1c(=NC(=O)c2nc3ccccc3s2)sc2cc(S(C)(=O)=O)ccc21 returned sPLA2-III inh 4, rCAG RNA binder 2, MsrA inh 0 and PG9 Ab binder -2.
`CCc1ccc(NC(=O)CSc2nnc(COc3ccc4c(c3)CCCC4)o2)cc1` gave sPLA2-III inh 2, rCAG RNA binder -1, MsrA act 11*, MsrA inh 0, PG9 Ab binder 1 and MsrA activ conf -2.
`O=C1C(=O)N(CCN2CCOCC2)C(c2ccc(Cl)c(Cl)c2)/C1=C(/O)c1ccc2c(c1)OCO2` (centres undefined) gave sPLA2-III inh -3, rCAG RNA binder 17, MsrA act -11, MsrA inh 2 and PG9 Ab binder 6.
`CC(C)NCC(O)c1ccc(NS(C)(=O)=O)cc1` (centres undefined) gave sPLA2-III inh 3, rCAG RNA binder 0, MsrA act 7.8*, MsrA inh 3, PG9 Ab binder 0 and MsrA activ conf -3.
Screening O=C(COC(=O)c1ccc([N+](=O)[O-])s1)NC(c1ccccc1)c1ccccc1 returned sPLA2-III inh 14, rCAG RNA binder 4, MsrA act 17*, MsrA inh 2, PG9 Ab binder -3 and MsrA activ conf 6.0*.
For COCC(=O)N(C)[C@H]1C[C@H]2c3[nH]c4c(-c5ccc6c(c5)OCO6)cccc4c3CCN2C(=O)[C@H]1[C@H](C)O the results were sPLA2-III inh -22 and rCAG RNA binder 6.
CCOC(=O)CC[C@@H]1CC[C@]2(CCCN(C(=O)c3cccnc3)C2)O1 was read as sPLA2-III inh 3 and rCAG RNA binder 2.
C=CS(=O)(=O)N(Cc1ccc(F)cc1)C(=C)C(=O)OC was read as sPLA2-III inh 19 and rCAG RNA binder 3.
Screening CC(OC(=O)c1cccc(S(=O)(=O)N2CCCCC2)c1)C(=O)NC1CCCCC1C (centres undefined) returned sPLA2-III inh -2, rCAG RNA binder -4, MsrA act 21*, MsrA inh -1, PG9 Ab binder 0 and MsrA activ conf 0.
`Cc1csc(NC(=O)c2ccc(COc3ccccc3F)o2)n1` gave sPLA2-III inh -10 and rCAG RNA binder 6.
O=C(COC(=O)c1ccc([N+](=O)[O-])s1)Nc1ccc(F)cc1 was read as sPLA2-III inh -3, rCAG RNA binder 0, MsrA act 20*, MsrA inh 2, PG9 Ab binder -1 and MsrA activ conf 9.1*.
O=C1C=C(Nc2ccc(F)cc2)c2ccccc2C1=O was read as sPLA2-III inh 6, rCAG RNA binder 6, MsrA act 3, MsrA inh 0 and PG9 Ab binder -13.
CCCCCCCCN1C(=O)[C@@H](CC(=O)NCc2ccc(OC)c(OC)c2)C[C@@]2(C(=O)OC)C1=C[C@H](COCc1ccccc1)O[C@@H]2C was read as sPLA2-III inh -16 and rCAG RNA binder 2.
`O=C1C=C(NCc2ccccc2)c2ccccc2C1=O` gave sPLA2-III inh -11, rCAG RNA binder 4, MsrA act 9.4*, MsrA inh 2, PG9 Ab binder -4 and MsrA activ conf 8.9*.
Screening O=C(COC(=O)c1ccc([N+](=O)[O-])s1)Nc1ccc(Cl)cn1 returned sPLA2-III inh -33, rCAG RNA binder 9, MsrA act 7, MsrA inh 1 and PG9 Ab binder -3.
For CCc1ccc2[nH]cc(S(=O)(=O)c3ccc(C)c(C)c3)c(=O)c2c1 the results were sPLA2-III inh -12, rCAG RNA binder 13, MsrA act -3, MsrA inh 0 and PG9 Ab binder 1.
For COc1ccc(S(=O)(=O)N2CCOCC2)cc1NC(=O)COC(=O)c1ccc([N+](=O)[O-])s1 the results were MsrA act 20* and MsrA activ conf 11*.
CN1CCN(NC(=S)NC2CCCC2)CC1 was read as sPLA2-III inh 5, rCAG RNA binder -1, MsrA act 7.9*, MsrA inh 0, PG9 Ab binder 2 and MsrA activ conf 3.
For Nc1cc2c(cc1N)-c1ccccc1C2 the results were sPLA2-III inh -7, rCAG RNA binder 10, MsrA act -3, MsrA inh 0 and PG9 Ab binder -3.
`O=C1C=C(Nc2ccccc2O)c2ccccc2C1=O` gave sPLA2-III inh -8, rCAG RNA binder -6, MsrA act 9.3*, MsrA inh 2, PG9 Ab binder -23 and MsrA activ conf 6.1*.
Screening O=C(COc1ccccc1)Nc1ccc([N+](=O)[O-])cc1 returned sPLA2-III inh 8, rCAG RNA binder 3, MsrA act 20*, MsrA inh 2, PG9 Ab binder -4 and MsrA activ conf 2.
Screening CC(=O)c1ccc(N2CCN(C(=O)c3cccc(Oc4ccccc4)c3)CC2)cc1 returned sPLA2-III inh -13, rCAG RNA binder -6, MsrA act -1, MsrA inh 0 and PG9 Ab binder -1.
For Cc1cccc(C)c1NC(=O)COC(=O)C1CC1 the results were sPLA2-III inh 3, rCAG RNA binder 1, MsrA act 9.7*, MsrA inh 0, PG9 Ab binder 1 and MsrA activ conf -1.
`O=C(Nc1n[nH]c(=S)s1)c1ccco1` gave sPLA2-III inh 4, rCAG RNA binder 3, MsrA act 8.7*, MsrA inh 2, PG9 Ab binder 0 and MsrA activ conf 2.
CCCCN1C[C@@H](COCc2ccccc2)Oc2cccc(F)c2S1(=O)=O was read as sPLA2-III inh -6 and rCAG RNA binder 0.
For Cn1c(C(=O)NC2CCCCCC2)cc2c(=O)n(C)c3ccccc3c21 the results were sPLA2-III inh -5, rCAG RNA binder 2, MsrA act 0, MsrA inh 0 and PG9 Ab binder 0.
`O=C(COC(=O)c1ccc([N+](=O)[O-])s1)NCc1ccccc1` gave sPLA2-III inh 5, rCAG RNA binder 1, MsrA act 8.4*, MsrA inh 0, PG9 Ab binder -3 and MsrA activ conf 2.

High-throughput results from PubChem BioAssay.
